Drawing on PubChem BioAssay, this text covers z-score for 32 compounds.

The nature of the test: modulators of HCV replicon luciferase signal, primary screen, HCV replication inhibitor project, Huh7 cells, luciferase reporter (AID 1109).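 Also: huh7 hepatoma cells harbouring a luciferase neomycin HCV replicon reporter; luciferase luminescence as measure of HCV replicon replication; test concentration not given here.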 To be noted: 48 h, higher = more signal.
Compound `CO[C@H]1O[C@H](CO)[C@@H](OC(=O)Nc2ccc3c(c2)OCO3)[C@H](OC(=O)Nc2ccc3c(c2)OCO3)[C@@H]1OC(=O)Nc1ccc2c(c1)OCO2` yielded a z-score of 0.158.

Regarding `CCOC(=O)C[C@H]1[C@H](OC(=O)c2ccccc2-c2ccccc2)[C@@H](NC(=O)c2ccc3ccccc3c2)c2cc(OCCCO)ccc2N1C(=O)c1ccccc1`, the z-score was -1.27.

Turning to `CC(C)[Si]1(C(C)C)OCc2cc(-c3ccc(-c4ccc(Cl)c(Cl)c4)o3)nc(-c3ccccc3)c21`, the z-score was -1.16.

Compound `COc1ccc([C@H]2OC[C@@H]3C[C@H](Cc4ccccc4)C(=O)N32)cc1` registered a z-score of -2.66.

The compound `COC(=O)C(CC#Cc1ccc2c(c1)[C@]1(C(=O)N2)[C@H](c2ccc(O)cc2)N2[C@H](c3ccccc3)[C@H](c3ccccc3)OC(=O)[C@H]2[C@@H]1C(=O)NC[C@H](O)c1ccccc1)C(=O)OC` registered a z-score of -1.04.

`CC(=O)N1CC2(CC2)CC1c1ccccc1` (configuration not stated): the z-score came out at 0.677.

`COc1ccc([Si](C)(C)[C@@H]2[C@@H](CC(=O)N3CCC[C@H]3CO)O[C@]3(C(=O)N(Cc4cccc(N5C(=O)COc6ccccc65)c4)c4ccccc43)[C@H]2C)cc1` showed a z-score of -4.2.

For `O=c1cccc(-c2ccc([N+](=O)[O-])cc2)o1`, the z-score is -0.885.

`N[C@@H](Cc1ccccc1)C(=O)NCc1cn(Cc2ccccc2)nn1`: the z-score was 0.0943.

The compound `O=C1C2C=CC(C(O)c3cccc(O)c3)N(Nc3ccc([N+](=O)[O-])cc3)C2C(=O)N1c1ccccc1` (configuration not stated) registered a z-score of -0.278.

With `CC(C)c1ccc(NN2C(C(O)c3ccc(F)cc3)C=CC3C(=O)N(c4ccccc4)C(=O)C32)cc1` (configuration not stated), the z-score is -0.619.

Consider `C=CC[C@@H](OC(=O)Nc1ccc(SC)cc1)c1ccc(O)c(F)c1`, for which the z-score is 0.56.

`COc1cc2c(cc1O)C(C1CC1)N(C)CC2` (configuration not stated) gave a z-score of -0.817.

Compound `O=C1CS(=O)(=O)C(c2cccc([N+](=O)[O-])c2)N1c1ccccc1` (configuration not stated) gave a z-score of -0.376.

On to `COC(=O)[C@@H]1N=C(c2ccc(OCCCO)cc2)O[C@@H]1c1ccccc1`, for which the z-score was -1.94.

The compound `O=C1NC(=O)C2C1C=CC(C(O)c1ccco1)N2Nc1ccc(Cl)cc1Cl` (configuration not stated) had a z-score of -0.664.

`COc1ccc([Si](C)(C)[C@@H]2[C@@H](CCO)O[C@]3(C(=O)N(Cc4cccc(NC(=O)[C@H](C)O)c4)c4ccccc43)[C@H]2C)cc1` displayed a z-score of -5.17.

`CCCN1C(=O)[C@]2(Cc3ccccc31)N=C(c1ccc(OCCCO)cc1)O[C@@H]2c1ccccc1` came in with a z-score of -3.29.

In turn, `CN(C)C(=O)[C@@]1(Cc2ccccc2)N=C(c2ccc(OCCCO)cc2)O[C@H]1c1ccccc1` returned a z-score of -1.76.

`COCCOC(=O)N1C(=O)[C@@]2(c3cc(C#CC4(O)CCCCCC4)ccc31)[C@H](c1ccc(O)cc1)N1[C@H](c3ccccc3)[C@H](c3ccccc3)OC(=O)[C@H]1[C@@H]2C(=O)N1CCN(c2ncccn2)CC1` displayed a z-score of -1.58.

`COc1ccc(CCNC(=O)[C@@]2(Cc3ccccc3I)c3ccccc3C(=O)N(C3CCCCC3)[C@H]2c2ccc(CO)cc2)cc1` yielded a z-score of -3.2.

As to `CCOC(=O)C=Cc1cccc(C)c1O`, the z-score came to 0.717.

`C=CCC(OC(C)=O)[C@@H]1[C@@H](N(Cc2ccc(-c3cccc(C(F)(F)F)c3)o2)C(=O)Cc2ccc(OC)cc2)c2cc(OCCCO)ccc2N1C(=O)c1ccc(-c2ccccc2)cc1` (some centres not stated): the z-score amounted to 0.278.

The compound `O=C1[C@H]2C=C(I)[C@H](C[C@@H]2OCCOCCO)[C@@]12CO2` displayed a z-score of -2.21.

`C#Cc1cc2ccccc2oc1=O` showed a z-score of -3.88.

`O=C(Cc1ccccc1)[C@H]1C2C=CCCC(c3ccccc3)=C2CN1Cc1ccccc1` (some centres not stated) gave a z-score of -0.576.

On to `O=C1O[C@@H](c2ccccc2)[C@@H](c2ccccc2)N2[C@@H](c3ccc(OCCO)cc3)[C@]3(C(=O)Nc4ccc(C#CC5=CCCCC5)cc43)[C@@H](C(=O)NC[C@H](O)c3ccccc3)[C@H]12`, for which the z-score is -2.54.

`COc1cc2c(cc1O)C(C1CC1)N(Cc1cccc(OC(F)(F)F)c1)CC2` (configuration not stated) came in with a z-score of -2.75.

The compound `[N-]=[N+]=NCc1ccccc1[C@@H]1OC(c2ccc(OCCCO)cc2)=N[C@]1(CCS(=O)(=O)c1ccccc1)C(=O)O` returned a z-score of 1.1.

In turn, `[N-]=[N+]=NCc1ccccc1[C@H]1OC(c2ccc(OCCCO)cc2)=N[C@@]1(Cc1ccccc1N=[N+]=[N-])C(=O)NCC(O)CO` (some centres not stated) showed a z-score of -1.75.

Regarding `COCCOC(=O)N1C(=O)[C@@]2(c3ccccc31)[C@H](C(=O)NC[C@H](O)c1ccccc1)[C@H]1C(=O)O[C@H](c3ccccc3)[C@H](c3ccccc3)N1[C@@H]2c1ccc(O)cc1`, the z-score is -0.986.

Compound `O=C1OCCC/C=C\[C@H]2OC34C=CCN(c5ccc6ccccc6c5)C(=O)[C@H]3N(CCO)C(=O)[C@@H]4C12` (some centres not stated) registered a z-score of -0.0164.
